PubChem BioAssay AID652128 (Broad Institute, 2013)
The other results are listed elsewhere or left out. Records with an inconclusive call do not appear. The source made the active and inactive calls.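 The calls were made as follows: active = fitted half-maximal concentration for signal loss at or below twice the highest dose tested, in every separate run (actives reach about 64 µM in these data); inconclusive = runs disagree, or flat partial signal loss, or poor fit; inactive = the rest.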

Assay: DNA binders displacing acridine orange – biochemical, fluorescence polarization, cherry-pick, artefact control for RAD52 inhibitor project, dose response (AID 652128)
Conditions: Salmon sperm DNA/acridine orange FP displacement, DNA binding

AC50, active:
CCN(CC)CCCNC(=O)c1cc2c(=O)[nH]c3ccc(C)cc3c2s1 49.6 µM
CC(=O)Nc1ccc(Nc2c3ccccc3nc3ccccc23)cc1 7.66 µM
Cc1cc(C)c2nc3nc(C)cc(C)c3c(N)c2c1 30 µM
CN(C)CCNC(=O)c1ccc(Cl)c2cc3ccccc3nc12 13.1 µM

outcome, inactive:
COc1ccc2sc(N(CCCN(C)C)C(=O)c3ccc(S(=O)(=O)N(C)C4CCCCC4)cc3)nc2c1
CC(=O)Nc1ccc(CNc2nc(NCCN(C)C)nc3cc(-c4ccccc4)sc23)cc1
Cc1cccc(NC(=S)NC23CN4CN(CN(C4)C2)C3)c1
CCN1CCN(CCNC(=O)c2ccc(/C=C3/Sc4ccccc4N(Cc4cccc(C)c4)C3=O)cc2)CC1
CN1CCC(CN)(N2CCN(c3ccccc3)CC2)CC1
CC(=O)Nc1cc(-c2ccc(N3CCN(C)CC3)cc2)cn2c(-c3cccc(C(=O)N(C)C)c3)cnc12
CC(C)C(=O)N1CC(=O)Nc2ccc(F)cc2C1c1ccc(F)cc1 (stereo unspecified)
CN(C)CCNC(=O)c1ccc(-c2cn3c(-c4ccc(Oc5ccccc5)cc4)cnc3cn2)cc1
COc1ccc(CC(N)c2csc(NC(=O)Nc3ccc(C(C)C)cc3)n2)cc1 (stereo unspecified)
COc1ccc(NC(=O)C2C3CCC(O3)C2C(=O)O)cc1OC (stereo unspecified)
CCN(CC(=O)Nc1ccc(NC(C)=O)cc1)C(=O)C1CC(=O)N(c2ccc3c(c2)OCCO3)C1 (stereo unspecified)
CN1CCN(C2Cc3ccc(Cl)cc3Sc3ccc(F)cc32)CC1 (stereo unspecified)
Cn1ccc(=Nc2ccc(NC(=O)c3ccc(N=c4ccn(C)c5ccc([N+](=O)[O-])cc45)cc3)cc2)cc1
COc1cccc2sc(N(CCCN(C)C)C(=O)C(c3ccccc3)c3ccccc3)nc12
Nc1ccc(OCC(O)C[n+]2ccc(CCS(=O)(=O)[O-])cc2)cc1 (stereo unspecified)
CCN(CC)CCN(C(=O)c1ccc2c(c1)CCCC2)c1nc2c(OC)cccc2s1
CN(Cc1ccccc1F)c1cc2c(c3c1ccn3C)C1CCC2O1 (stereo unspecified)
CCN(CC)CCn1c2ccc(Cl)cc2c2nc(C)sc21
CC(C)[C@@H](C)/C=C/[C@@H](C)[C@H]1CC[C@@H]2[C@]1(C)CCC1[C@]23C=C[C@]2(C[C@@H](O)CC[C@]12C)N(c1ccc([N+](=O)[O-])cn1)O3 (stereo partly specified)
CCn1cc(CN2CCC(C(=O)Nc3cccc(-c4cccc(Cl)c4)c3)CC2)cn1
CCN(CC)CCNC(=O)c1ccc(NC(=O)c2cc(-c3ccncc3)nc3ccccc23)cc1
Oc1ccc(N=Cc2sc3ccccc3c2Cl)cc1
